# A selection: hits, their analogues and other compounds. The true share with any hit is near 3%.
# KDM5B inhibitor – Primary screen for KDM5B Histone Demethylases FDH-coupled qHTS; Lysine-specific demethylase 5B (Homo sapiens), Q9UGL1; KDM5B demethylase, FDH-coupled NADH fluorescence (FDH is formaldehyde dehydrogenase); Potency, µM (top dose mostly 57.7 µM), actives largely listed as inhibitors; 2.6% of 220,000 active; AID 1347165, 2019; note: potency is the fitted concentration of half-maximal effect; 0% is about no effect; nearly all actives have a fitted effect of over 70% in size
#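 KDM5BΔAP (200 nM final) in 50 mM HEPES pH 7.5, 0.01% Tween-20 was preincubated 10 min at RT with compound over a concentration range. Substrate mix (H3K4me3 12.5 µM, α-KG 25 µM, Fe²⁺, ascorbate, NAD⁺, FDH) was added, and NADH fluorescence change over 30 min gave dose-response curves.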
# SNCA expr inh – Primary qHTS assay for inhibitors of alpha-synuclein gene (SNCA) expression; HEK-293 SNCA-luciferase knock-in, luminescence, 24 h; 0.17% of 140,000 active; Potency, µM (series often up to 57.2 µM), inactives show top-dose activity change, negative = inhibition, usual class: inhibitors; AID 1671194, 2021;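 note: potency is the fitted concentration of half-maximal effect; plate controls were DMSO cells for no effect and cell-free wells for full effect; nearly all actives have a fitted effect of over 45% in size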
# SNCA viab count – GF-AFC viability counterscreen for inhibitors of alpha-synuclein gene (SNCA) expression | HEK-293-SNCA-luc viability, GF-AFC fluorescence, 24 h | Potency, µM (titrated, usually from 57.1 µM), inactives show at the top dose activity change, negative = cytotoxicity, usual class: cytotoxic | 0.12% of 150,000 active | AID 1671193, 2021;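 note: potency is the fitted concentration of half-maximal effect; 0% = DMSO-treated cells and -100% = medium-only wells without cells; nearly all actives have a fitted effect of over 30% in size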
#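 HEK-293-SNCA-luc cells (1500/well) plated 24 h, then exposed 24 h to a dilution series; GF-AFC added 30 min at 37C, fluorescence 405/540 nm; normalised to medium-only and DMSO wells, Hill fit.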
# IP6K1 inhibitor – Primary qHTS assay for small molecule inhibitors of Inositol hexaphosphate kinase 1 (IP6K1); IP6K1 kinase, ADP-Glo luminescence, 2 h; stronger effect = lower value; activity change, % (series mostly up to about 58 µM); 0.81% of 140,000 active; in the data active = activity change below about -25%; note: % is set by controls: 0 for no effect and ±100 for the full control effect
# Target sequence (Q92551 whole entry, looked up): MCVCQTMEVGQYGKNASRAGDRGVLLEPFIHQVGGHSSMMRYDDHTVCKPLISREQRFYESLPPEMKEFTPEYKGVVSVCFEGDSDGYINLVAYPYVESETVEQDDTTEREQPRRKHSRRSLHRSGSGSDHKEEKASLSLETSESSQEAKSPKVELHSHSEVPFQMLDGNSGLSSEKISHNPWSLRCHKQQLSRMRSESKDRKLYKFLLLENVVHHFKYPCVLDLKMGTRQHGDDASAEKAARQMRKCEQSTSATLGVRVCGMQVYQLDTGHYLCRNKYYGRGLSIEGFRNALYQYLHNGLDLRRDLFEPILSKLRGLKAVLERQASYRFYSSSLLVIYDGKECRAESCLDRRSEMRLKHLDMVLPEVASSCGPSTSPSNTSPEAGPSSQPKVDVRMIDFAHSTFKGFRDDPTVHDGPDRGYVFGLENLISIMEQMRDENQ
#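 ADP-Glo luminescence measures ADP made by human IP6K1 during a 2 h RT reaction with ATP/IP6 (mix at 1.3 mM/130 uM); top library doses 57.5 and 19.1 uM final.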
# IP6K1 inh cnf – Confirmatory qHTS assay for small molecule inhibitors of Inositol hexaphosphate kinase 1 (IP6K1); shares compounds with IP6K1 inhibitor; recombinant IP6K1 kinase, ADP-Glo luminescence, 2 h; Potency, µM (top dose mostly 49 µM), without a hit: top-dose activity change, negative = inhibition, usual class: inhibitors; 13% of 1,200 active; note: potency is the fitted concentration of half-maximal effect; % is set by controls: 0 for no effect and ±100 for the full control effect; nearly all actives have a fitted effect of over 65% in size
# Starred values were filed as active, the others as inactive; i = inactive; ? = inconclusive; · = no result given; ! = repeats disagree; [ ] = another dose, or the depositor's remark. Unless noted, calls come from the whole dose curve; as a rule, active = well fitted curve in the direction sought with a large enough effect; inconclusive = small, poorly fitted or top-dose-only effect, or another doubt; inactive = no such curve, though single readings can be large; an effect the other way counts as inactive or inconclusive.
SMILES,KDM5B inhibitor,SNCA expr inh,SNCA viab count,IP6K1 inhibitor,IP6K1 inh cnf
CC[C@H](CC#N)OC(=O)N[C@@H](C)c1cccc(NC(=O)Nc2ccc(-c3cnco3)c(OC)c2)c1,·,?,?,-39*,?
COCCN1Cc2nc(Nc3ccc(F)c(Cl)c3)ccc2OCC1=O,i,-6%[87.6 µM],-5%[87.6 µM],-13,·
O=C(c1ccc(-c2ccccc2)cc1)C(O)c1ccc(-c2ccccc2)cc1 (stereo not drawn),i,·,·,·,·
CCN(CC)S(=O)(=O)c1ccc(-c2csc(=Nc3cccc(C(F)(F)F)c3)n2Cc2ccc3c(c2)OCO3)cc1,?,-1%,7%,-4,·
CCOCC(=O)N[C@@H]1CN(c2ncccn2)C[C@H]1CO,?,2%,4%,-5,·
CCOc1ccc(-c2cc(C(=O)Nc3ccc(NC(C)=O)cc3)no2)cc1,?,14%,12%,-27*,-5%
COc1ccc(CCC(=O)NCc2ccc3c(c2)CCN3C(=O)c2ccc(Cl)cc2)cc1,i,1%,?,-28*,9%
O=c1c(S(=O)(=O)c2ccc(Cl)cc2)cn(Cc2ccc(F)cc2)c2ccc(F)cc12,i,23%,14%,-38*,?
CCCCN(C)C(=O)c1c(C)sc2ccn(CCC)c(=O)c12,?,21%,-3%,-7,-24%
CC(C)N(c1ccccc1)c1ccc(NC(=O)Cn2nc(C(=O)O)c3ccccc3c2=O)cc1,i,·,·,·,·
Cc1cc(-c2cnc(N)c3c(-c4ccc5scnc5c4)csc23)n(C)n1,·,·,-36%,-31*,?
CCOc1ccccc1CN1CCC2(CCN([S+](=O)([O-])c3ccc(C)cc3)CC2)Oc2ccccc21,?,13%,?,33,·
COc1ccc(Cl)cc1NC(=O)CN(C)S(=O)(=O)c1ccc(Br)s1,i,?,3%,-26*,29%
O=C(/C=C/C=C/c1ccc([N+](=O)[O-])cc1)c1ccccc1,i,·,·,·,·
O=C(NCc1ccccc1)N1CCCC(c2nccn2CC2CCC2)C1 (stereo not drawn),i,?,-5%,14,·
CCC(CC)C(=O)Nc1nn2c(CC(C)C)nnc2s1,i,·,·,·,·
Cc1ccc(C)c(N2CCN(c3ncnc4c3nc3n4CCCC3)CC2)c1,i,23%,-19%,-30*,-3%
CC(=O)c1ccc(OC(=O)c2c(-c3ccccc3Cl)noc2C)cc1,i,52%,9%,-42*,-18%
Cn1c2c(c3ccccc31)CN(C(=O)NC1CCCCC1)CC2,?,1%,-1%,3,·
Cn1cc(-c2cnc(Nc3ccc(F)cc3)c3c2CCO3)cn1,6.3µM*,62%[87.6 µM],-21%[87.6 µM],-14,·
COc1ccc(-c2nc(-c3ccccc3)nc3c2CN(C(=O)C2CCCC2)CC3)cc1,i,13%,2%,-6,·
Cc1ccc(NS(=O)(=O)c2cc(-c3ccno3)oc2C)c(C)c1,i,·,·,·,·
COc1ccc(-n2c(=O)c3c(n2Cc2ccccc2)CN(CCCc2ccccc2)CC3)cc1,i,-6%,?,-28*,-11%
O=C(O)C(c1c[nH]c2cc(OCc3ccccc3)ccc12)N1CCN(c2ccc(Cl)cc2)CC1 (stereo not drawn),i,·,·,·,·
Cc1cc(Nc2nc(NC(C)c3ccc(F)cc3)c(C#N)cc2F)n[nH]1 (stereo not drawn),·,·,·,·,-9%
SMILES,KDM5B inhibitor,SNCA expr inh,SNCA viab count,IP6K1 inhibitor,IP6K1 inh cnf
COc1cccc(Cn2cc(S(=O)(=O)c3ccc(C)cc3)c(=O)c3cc4c(cc32)OCO4)c1,?,69%,-8%,-30*,11%
COc1ccc(Nc2ccnc(N3CCN(C(=O)c4cccc(OC)c4)CC3)n2)cc1,·,-11%,-22%,-7,·
COCc1ccc2c(c1)c(OC(C)(C)C(=O)N1CC(O)C1)nn2Cc1ccccc1,?,-17%[87.6 µM],-4%[87.6 µM],-9,·
Cc1noc(C)c1-c1cc2c(c(-c3cccc(CO)c3)c1)C(=O)N(C)C2,i,64%[87.6 µM],-12%[87.6 µM],15,·
CNC(=O)c1cc(-c2ccncc2)cc2c1OCCN2Cc1cccnc1,i,-10%[87.6 µM],-7%[87.6 µM],-17,·
Cc1noc(C)c1-c1cc2cc(CO)oc2c(N2CCN(c3ccccn3)CC2)n1,?,56%[87.6 µM],-12%[87.6 µM],16,·
O=C(COc1ccccc1Cl)Nc1cccc(-c2nnc(-c3ccco3)o2)c1,i,·,·,·,·
Cc1ccc([N+](=O)[O-])cc1S(=O)(=O)N1CCn2cccc2C1c1ccccc1F (stereo not drawn),?,22%,-2%,-26*,-20%
O=C(c1nc(-c2cccnc2)c2cnccn12)N1CCOCC1,i,20%[87.6 µM],7%[87.6 µM],4,·
O=C1CCC2(CCCO2)CCN1Cc1cccc(F)c1F (stereo not drawn),i,42%,-2%,-31*,-9%
O=C(NCc1cccc(Cl)c1)c1nc2cccnc2n(CCc2ccccc2)c1=O,·,?,-11%,22,·
S=C(NCCSc1ccc(Cl)cc1)NC1CC1,i,·,·,·,·
CCCCSc1nnc(-c2c[nH]c3ccccc23)n1C1CC1,i,·,·,·,·
CC1(C(=O)NC2CCOCC2)CCc2cnc(Nc3ccccc3)nc21 (stereo not drawn),i,?,-19%[87.6 µM],18,·
CCNC(=S)N/N=C(/C)c1ccc(Cl)c(Cl)c1,i,·,·,·,·
COc1cc(/C=C(\C#N)C(=O)c2ccc(O)c(O)c2)cc(I)c1O,·,2%,-16%,·,2.1µM*
CCOc1ccc2c(n1)CCN(C(=O)Cc1cccc(OC)c1)C2,i,48%,3%[12.5 µM],-26*,-23%
Cc1noc(C)c1CN1CCc2nc(C(=O)Nc3ccccc3)oc2CC1,?,69%[87.6 µM],3%[87.6 µM],-3,·
NC(=O)N/N=C/c1ccc([N+](=O)[O-])o1,·,-10%[25.6 µM],-4%[23.9 µM],-50*!,-1%[92.2 µM]
O=C(/C=C/c1ccc(O)cc1)OC[C@H]1O[C@@H](O/C(=C\c2ccccc2)C(=O)O)[C@H](O)[C@@H](O)[C@@H]1O,·,·,-5%[23.9 µM],1,·
C/C(=N\NC(=S)NCc1ccccc1)C(C)C,i,·,·,·,·
CC(C)c1nc(N2CCOCC2)ncc1C(=O)O,?,17%,12%,-15,·
CCOC(=O)c1oc2c(c1C)-c1nn(Cc3ccc(Cl)cc3)cc1CC2,?,4%,9%,-38*,?
CCC(=O)c1cc(-c2ccc(Cl)cc2)n(-c2ccc(S(N)(=O)=O)cc2)c1C,·,·,-13%,-34*,?
Cn1cc(-c2cc(=O)c3ccnc(Nc4ccc5[nH]ccc5c4)c3o2)cn1,i,-6%[87.6 µM],-15%[87.6 µM],-38*,?
COc1cccc(-c2nc3cnccn3c2NCCC(=O)N2CCN(C)CC2)c1,28µM*,-4%,?,13,·

# Screens (PubChem)
